In PubChem BioAssay AID1347076 (National Center for Advancing Translational Sciences (NCATS), 2019):
Among all 400,000 compounds or so, about 13,000 (3.2%) were called active. Another 18% or so got no clear call; they are omitted. Calls come from the whole dose curve; as a rule, active = well fitted cell-killing curve with a large enough effect; inconclusive = small, poorly fitted or top-dose-only effect, or effect the other way; inactive = flat fitted curve, though single readings scatter. The list comes from a sample in which actives are over-represented; it also holds similar structures and randomly drawn compounds. Where a call stands in place of a potency, no number is given.

Assay: qHTS assay for MDR1-selective chemotherapeutics: Primary screen using the drug-selected MDR subline cells KB-V1; note: nearly all actives have a fitted effect of over 60% in size
Conditions: KB-V1 MDR cells viability, CellTiter-Glo, 72 h; series mostly up to 46.1 µM
Outline: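 Cytotoxicity via CellTiter-Glo luminescence after 72 h compound exposure at 37 degrees C. Cells: drug-selected KB-V1 line, DMEM phenol-red free plus 10% FBS. Compounds tested at multiple concentrations; normalized data fitted to concentration-effect curves.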
Potency is the fitted concentration of half-maximal effect.

SMILES | Potency
Cn1c(-c2ccco2)nc2cc3ccccc3cc21 | 8.2 µM (active)
CCN(c1ccccc1)S(=O)(=O)c1ccc(C(=O)Nc2ccccc2OC)cc1 | inactive
COc1ccc(C(=O)N2CCCCC2c2cc(C(=O)Nc3ccc(F)c(Cl)c3)no2)cc1 (centres undefined) | inactive
Cc1ccc(S(=O)(=O)N2C[C@H]3n4c(=O)ccc(=O)n4C[C@H](OC(=O)NC4CCCC4)[C@@]3(O)C2)cc1 | inactive
COc1cc(NC(=O)CCn2nc(C)cc2C)cc(OC)c1OC | inactive
CC1CCCN(CC(=O)Nc2cc(Cl)ccc2Oc2ccccc2)C1 (centres undefined) | inactive
CSc1cccc(NC(=O)CSc2ccccc2)c1 | inactive
COc1ccc(-c2nc(CCNC(=O)c3ccc(Br)o3)cs2)cc1 | inactive
Cn1c(Nc2ccc(F)cc2)nc2cc(-c3ccsc3)sc2c1=O | inactive
CC1(C)Cc2cccc(OCC(=O)N3CCN(c4ccc([N+](=O)[O-])cc4)CC3)c2O1 | 2.59 µM (active)
Nc1ccc(C(=O)N2CCN(S(=O)(=O)c3ccc(Cl)cc3)CC2)cc1[N+](=O)[O-] | inactive
O=C(/C=C/c1ccccc1)N/C(=C/c1ccccc1)C(=O)Nc1ccccc1O | 23.1 µM (active)
CC(C)CC1C(=O)N(Cc2cn(Cc3ccco3)nn2)CCS(=O)(=O)N1Cc1ccc(-c2ccc(Cl)c(Cl)c2)cc1 (centres undefined) | inactive
CN(c1ccccc1)S(=O)(=O)c1cccc(NC(=O)Cc2ccc(Cl)cc2)c1 | 5.8 µM (active)
O=C(CNS(=O)(=O)c1ccccc1)N1CCN(C(=O)c2ccco2)CC1 | inactive
CC(C)(C)C(=O)c1c(N)[nH]c(C(=O)c2ccccc2)c1-c1ccc(F)cc1 | inactive
CCOc1ccccc1N1CCN(C(=O)c2ccc3[nH]c(C)c(C)c3c2)CC1 | 6.51 µM (active)
CCn1c(Cc2ccccc2)nnc1SCC(=O)Nc1ccccc1 | 20.6 µM (active)
Cc1ccc(NC(=O)N2CCC(C(=O)NCc3ccc(F)cc3)CC2)cc1 | 18.4 µM (active)
CCN(Cc1ccncc1)C(=S)Nc1ccccc1C | inactive
CC(C)Oc1ccc(CCC(=O)NNC(=S)NCc2ccccc2)cc1 | inactive
COc1ccc(OC)c(CNC(=O)C2CCCN(c3nc4ccccc4o3)C2)c1 (centres undefined) | inactive
O=C(/C=C/[C@H]1O[C@@H](n2cnc3c(NC(=O)c4ccccc4)ncnc32)[C@H](O)[C@@H]1O)NCc1ccccc1 | inactive
O=C1C(Sc2cccc(F)c2)=C[C@@]2(O)CC[C@@H](O)[C@]1(Sc1cccc(F)c1)[C@H]2O | inactive
CCN(c1ccccc1)S(=O)(=O)c1ccc(NC(=O)C(C)(C)C)cc1 | 11.6 µM (active)

SMILES | Potency
COc1ccc(/C=C2\SC(=S)N(CCC(=O)N3CCOCC3)C2=O)cc1OC | inactive
CCOC(=O)C1CCN(C(=O)Nc2ccc(C)c(Cl)c2)CC1 | inactive
Cc1ccc(-c2nc3ccccc3[nH]2)cc1N | 10.3 µM (active)
O=Nc1c(O)cc(O)c2ccccc12 | inactive
Cc1ccc(Sc2ccc(NC(=O)c3ccc(F)cc3)cc2C#N)cc1 | inactive
COc1ccc(CNC(=O)c2ccc(Br)s2)cc1OC | inactive
OCCn1c(-c2ccccc2)csc1=Nc1ccccc1 | 14.6 µM (active)
CC1=C(C(=O)N2CCOCC2)CC(CC(=O)NCCN2CCOCC2)C(=O)N1CCC1=CCCCC1 (centres undefined) | inactive
CCc1ccc([C@@H]2CC(=O)[C@@H]3CN(S(=O)(=O)c4ccc(C)cc4)[C@H](c4ccc(Cl)cc4)C[C@@H]3N2S(=O)(=O)c2ccc(C)cc2)cc1 | inactive
COc1ccc(C(O)c2nc(-c3ccc4c(c3)OCO4)cs2)cc1 (centres undefined) | inactive
CC(C)c1cc(C(=O)N/N=C/C(Br)=C/c2ccccc2)n[nH]1 | inactive
CCOC(=O)C1C(=O)NC(N2CCN(c3ccccc3)CC2)=NC1c1ccco1 (centres undefined) | inactive
COc1ccc(C2=NN(C(C)=O)C(c3ccccc3)C2)cc1 (centres undefined) | inactive
Fc1cccc(Cc2c(-c3cccc(Cl)c3)nc3ccc(Br)cn23)c1 | inactive
COC(=O)c1cnn(-c2ccc(C(=O)Nc3ccc(OC(F)(F)F)cc3)cc2)c1N | inactive
COc1cc(C(O)c2nc(-c3cnn(C)c3)cs2)ccc1F (centres undefined) | inactive
COc1ccc(CN(C(=O)c2cccs2)c2nccs2)cc1OC | inactive
Cn1c(=O)c2c(nc(NCc3ccccc3)n2CC(N)=O)n(C)c1=O | inactive
Cc1cccc(C(=O)OCC(=O)Nc2ccc(F)cc2)c1 | inactive
O=[N+]([O-])c1ccc(CN2CC(N3CCC(c4ccccc4)CC3)CS2(=O)=O)cc1 (centres undefined) | inactive
COC(=O)c1sc2ncccc2c1-n1c(C)ccc1C | inactive
Cc1cc(C)n2ncc(C(=O)N3CCCC3)c2n1 | inactive
Cc1nc(Nc2ccc(S(=O)(=O)N3CCCC3)cc2)c2nnn(Cc3ccccc3)c2n1 | inactive
CCOC(=O)[C@]12CCCC=C1N(Cc1cccc3ccccc13)C(=O)[C@H](CC(=O)NCC13CC4CC(CC(C4)C1)C3)C2 | inactive
C[C@]1(C(=O)NCCc2c[nH]c3ccccc23)C=C[C@@H](Cc2ccccc2)N1C(=O)c1ccccc1 | inactive

SMILES | Potency
Cc1ccc(NC(=O)Cn2nnc(C(=O)NCc3ccco3)c2N)c(C)c1 | inactive
COc1ccc2c(c1)CCCO[C@]21O[C@H](CCO)C[C@H](O)[C@H]1O | inactive
SCc1nc2ccc(Cl)cc2[nH]1 | inactive
CCOC(=O)c1ccc(NC(=O)C2CC(=O)N(c3ccc4c(c3)OCCO4)C2)cc1 (centres undefined) | inactive
Cc1ccc(NC(=O)CSc2cccc3cccnc23)c(C)c1 | inactive
CNC(=O)c1ccsc1NC(=O)c1ccc(S(=O)(=O)N2CCc3ccccc32)cc1 | inactive
CC(C)Nc1ncnc2c1ncn2[C@H]1CN(Cc2ccncc2)C[C@@H](CO)O1 | inactive
c1ccc2c(CSCc3nc4ccccc4[nH]3)cccc2c1 | 20.6 µM (active)
O=C(NC1CCCC1)c1cc(-c2ccccc2)on1 | 16.4 µM (active)
CCc1ccc(-c2nn(-c3ccccc3C)cc2C(=O)N2CCN(C3CCS(=O)(=O)C3)CC2)cc1 (centres undefined) | 14.6 µM (active)
CCCN(CCC)C(=O)Cn1c(=O)n(-c2ccc(Cl)cc2)c(=O)c2c3c(sc21)CCCCC3 | inactive
CCC(C(=O)Nc1cc(OC)ccc1OC)n1c(=O)c(C(F)(F)F)nc2ccccc21 (centres undefined) | inactive
COc1ccc(C(=O)NCC[N+](C)(C)C)cc1 | inactive
O=C(CSc1nnc(-c2ccco2)n1Cc1ccccc1)NC(=O)NCc1ccco1 | 20.6 µM (active)
O=C(c1cn2ccccc2n1)N1CCc2c([nH]c3ccccc23)C1c1ccccn1 (centres undefined) | inactive
COc1ccc(CN2C(=O)C(CC(=O)NCCN3CCOCC3)CC(C(=O)N(C(C)C)C(C)C)=C2C)cc1 (centres undefined) | inactive
COc1ccc(CCNC(=O)c2cn(C)c3ccc(S(=O)(=O)N(C)C4CCCCC4)cc3c2=O)cc1OC | inactive
CCCN(CCC)C(=S)Nc1cc(C(=O)OC)ccc1C(=O)OC | 20.6 µM (active)
CN=c1scc(-c2cc(OC)ccc2OC)n1/N=C/c1c(C)[nH]c2ccccc12 | inactive
Cc1ccc(S(=O)(=O)N(c2cccc(C)c2)C2CCS(=O)(=O)C2)cc1 (centres undefined) | 16.4 µM (active)
CCOCCc1nn2c(=O)cc(COC(=O)CNC(=O)c3ccc(C(C)(C)C)cc3)nc2s1 | inactive
COc1ccc(Cl)cc1NC(=O)c1cccc(N2C(=O)C3CC=CCC3C2=O)c1 (centres undefined) | inactive
CCOC(=O)C1CCN(C(=O)c2ccc3c(=O)n4nc(Nc5ccccc5CC)sc4nc3c2)CC1 | inactive
COc1ncnc2c1ncn2CCCNCCN1CCOCC1 | inactive
Cc1ccc(C(C)C)cc1OCC(=O)Nc1ccccc1N1CCCC1 | inactive

SMILES | Potency
O=C(OCc1nc2ccccc2[nH]1)C1CCCCC1 | inactive
O=c1c(NCc2cccs2)nccn1-c1ccccc1 | inactive
CC(C)Cc1nc(Nc2ccc(S(=O)(=O)N3CCCC3)cc2)c2nnn(Cc3ccccc3)c2n1 | 20.6 µM (active)
Cc1ccnc(SC2CC(=O)N(c3ccccc3)C2=O)n1 (centres undefined) | inactive
Cc1ccccc1-c1nc(SCC(=O)N(C)c2ccccc2)c2c(=O)n(C)c(=O)n(C)c2n1 | inactive
CCCCC(=O)N(C)c1c(CC)nc2c(OCc3ccc(S(C)(=O)=O)cc3)cccn12 | inactive
O=C(C1CCN(S(=O)(=O)c2ccc(Br)s2)CC1)N1CCN(c2ccccc2)CC1 | inactive
CC(C)c1cc(C(=O)N(C)C2CCCN(Cc3ccccc3F)C2)n(C)n1 (centres undefined) | inactive
Cc1ccc(S(=O)(=O)N2C[C@@H](C)[C@]3(C2)[C@H](O)[C@H](OC(=O)NCc2ccccc2)C[C@H]2C(=O)N(c4ccccc4)C(=O)[C@H]23)cc1 | inactive
Cc1cc(Cl)ccc1OCCCC(=O)Nc1cccc(-n2cnnn2)c1 | inactive
CC(=O)C[C@@H]1OC[C@H](C)N1S(=O)(=O)c1ccc(C)cc1 | inactive
O=c1c(-c2cccc(Cl)c2)c[nH]n1-c1ccccc1 | inactive
COc1cccc(NC(=O)CSc2cc(=O)n(C)c3ccc(Cl)cc23)c1 | inactive
COc1ccc(N2C(=O)CSC23C(=O)N(Cc2cccc(F)c2)c2ccccc23)cc1Cl (centres undefined) | 16.4 µM (active)
CCN(CC)C(=O)C1=C(C)N(Cc2ccc(F)cc2)C(=O)C(CC(=O)NCc2cccc3ccccc23)C1 (centres undefined) | inactive
CCOc1cc(/C=N/NC(=O)c2ccncc2)cc(Br)c1O | inactive
COC(=O)c1ccc(C(=O)OC)c(NC(=S)N2CCCCC2)c1 | inactive
O=C(NC1CCCCCCC1)c1cccs1 | inactive
CCOC(=O)C1(S(=O)(=O)c2ccc(Cl)cc2)CCN(Cc2ccccc2)CC1 | 20.6 µM (active)
NC(=O)C1(N2CCCC2)CCN(Cc2ccccc2)CC1 | inactive
Cc1ccc(-c2cc(-c3coc4ccccc4c3=O)c3c(n2)-c2cc(Cl)ccc2OC3)cc1 | inactive
Cc1cc(C)c2cc(C#N)c(N3CCNCC3)nc2c1 | inactive
C[C@H]1Cn2cnc(C(=O)N[C@H](C)c3ccccc3)c2C(=O)N1 | inactive
Cc1ccc(C(=O)NC2CCN(C(=O)Nc3ccc(F)cc3)CC2)cc1 | inactive
